Data from PubChem BioAssay AID2284161 (EPA ToxCast).
Activity calls are given as the source filed them. Rule for the calls: active = hit-call score of the fitted dose curve at least 0.9, where 1 is the maximum; inactive = score below 0.9.

Each molecule was assayed against human Serotonin Receptor 5-HT6 Agonism, HTR6 (gene 3362) (UniProt P50406) (assay: ERF_FR_GPCR_hHTR6: Eurofins (ERF) G Protein-Coupled Receptor (GPCR) Radioligand Binding LeadHunter Assay for human Serotonin Receptor 5-HT6 Agonism).
Sequence of human Serotonin Receptor 5-HT6 Agonism, HTR6 (gene 3362) (P50406 whole entry, looked up): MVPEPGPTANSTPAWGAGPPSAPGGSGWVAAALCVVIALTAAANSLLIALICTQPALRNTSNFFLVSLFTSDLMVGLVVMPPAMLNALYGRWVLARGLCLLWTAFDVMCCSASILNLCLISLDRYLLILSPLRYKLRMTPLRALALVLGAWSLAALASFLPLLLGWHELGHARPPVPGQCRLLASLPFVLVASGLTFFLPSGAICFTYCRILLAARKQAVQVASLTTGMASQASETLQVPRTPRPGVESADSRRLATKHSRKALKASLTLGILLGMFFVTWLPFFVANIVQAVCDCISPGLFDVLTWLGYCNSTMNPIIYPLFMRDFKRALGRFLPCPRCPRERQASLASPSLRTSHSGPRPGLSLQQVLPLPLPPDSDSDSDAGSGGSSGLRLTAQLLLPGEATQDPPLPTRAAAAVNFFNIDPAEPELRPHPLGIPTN
Method: ERF_FR_GPCR_hHTR6 is a biochemical, single-readout assay that uses extracted gene-proteins in a cell-free assay. Measurements were taken 2 hour after chemical dosing in a 96-well plate. See 5-HT6 Human Serotonin GPCR Binding (Agonist Radioligand) Assay, Cerep.ERF_FR_GPCR_hHTR6 is an assay component calculated from the ERF_FR_GPCR_hHTR6 assay. It is designed to measure radioligand binding using a type of binding reporter as detected by scintillation counting with radiometry technology.Data from the assay component ERF_FR_GPCR_hHTR6 was analyzed at the assay endpoint, ERF_FR_GPCR_hHTR6, in the positive analysis fitting direction relative to DMSO as the negative control and baseline of activity. Using a type of binding reporter, gain-of-signal activity can be used to understand changes in binding as they relate to gene HTR6. To generalize the intended target to other relatable targets, this assay endpoint is annotated to the gpcr intended target family, where the subfamily is serotonin.
Human cells are incubated for 120 minutes at 37 C with [3H]LSD ligand (2 nM) and serotonin as control inhibitor. Test Sample Requirements: Minimum for 1) Screen: 60 ul of 10 mM stock -OR- 1 mg (pre-weighed) for 10 uM final testing. 2) Dose Response: 90 ul of 10 mM stock -OR- 1 mg (pre-weighed) for a top concentration at 10 uM.
In the case of `O=C(/C=C/c1ccc(O)cc1)CC(=O)/C=C/c1ccc(O)cc1`, the AC50 is reported as 2700 nM (active).
